LmPK inh: qHTS Assay for Inhibitors of Leishmania Mexicana Pyruvate Kinase (LmPK) | purified LmPK, Kinase-Glo ATP luminescence, 1 h | Potency, µM (titrated, usually from 57.5 µM), inactives show at the top dose activity change, negative = inhibition, actives largely listed as inhibitors | 290,000 tested, 0.37% active | AID 1721, 2009
Target sequence (Q27686 whole entry, looked up): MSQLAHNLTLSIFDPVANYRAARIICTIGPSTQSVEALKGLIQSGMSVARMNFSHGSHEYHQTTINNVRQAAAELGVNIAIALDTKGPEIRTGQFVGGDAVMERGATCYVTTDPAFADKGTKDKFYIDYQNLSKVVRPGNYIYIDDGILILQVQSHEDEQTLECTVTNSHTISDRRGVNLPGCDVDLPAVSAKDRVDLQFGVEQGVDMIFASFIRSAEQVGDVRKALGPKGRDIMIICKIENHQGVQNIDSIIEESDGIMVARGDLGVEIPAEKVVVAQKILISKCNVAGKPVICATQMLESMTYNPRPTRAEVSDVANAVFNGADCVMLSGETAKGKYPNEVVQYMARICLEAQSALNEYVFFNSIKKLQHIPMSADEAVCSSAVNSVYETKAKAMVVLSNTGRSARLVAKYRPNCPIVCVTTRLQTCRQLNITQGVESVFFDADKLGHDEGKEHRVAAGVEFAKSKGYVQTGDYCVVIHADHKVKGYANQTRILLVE
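ATP generated from ADP (0.1 mM) and PEP (0.5 mM) by 0.1 nM LmPK over 1 h at room temperature (pH 7.2 imidazole buffer) was detected by coupled luciferase luminescence. Values were normalized to uninhibited and no-enzyme wells.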
Sm TGR inh: qHTS Assay for the Inhibitors of Schistosoma Mansoni Peroxiredoxins; Schistosoma mansoni thioredoxin glutathione reductase (TGR), Q962Y6; purified TGR, DTNB reduction, TNB absorbance 405 nm; Potency, µM (doses to about 114 µM), for inactives: at the top dose activity change, negative = inhibition, actives largely listed as inhibitors; 360,000 tested, 3% active; AID 485364, 2010; also: nearly all actives have a fitted effect of over 60% in size
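Kinetic colorimetric format: TGR-catalysed, NADPH-driven DTNB reduction monitored via TNB absorbance. Enzyme dispensed at 20 nM; compound exposure 15 min at room temperature before reaction start.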
TbPYK inhibitor: qHTS of Trypanosoma Brucei Inhibitors. pyruvate kinase (Trypanosoma brucei), Q57TT1. TbPYK enzyme, Kinase-Glo Plus ATP luminescence, 45 min. Potency, µM (doses to about 76.8 µM), without a hit: at the highest dose activity, negative = inhibition, hits mostly inhibitors. 410,000 tested, 0.12% active. AID 624173, 2012; also: nearly all actives have a fitted effect of over 50% in size
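Enzyme and substrate buffer are dispensed first and compound is pin-transferred. ADP at 130 uM final then starts the reaction, which runs 45 min at room temperature. Detection reagent is added for 10 min before luminescence is imaged.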
RE007 growth inh: qHTS Assay for Inhibitors of the HIV-1 protein Vpr; S. pombe RE007 Vpr strain, BacTiter-Glo ATP luminescence, 24 h; Potency, µM (highest dose often 92.2 µM), for the others: top-dose activity change, negative = less growth, usual class: inhibitors; 360,000 tested, 0.21% active; active = well fitted falling curve with a large enough effect; inconclusive = small, poorly fitted or top-dose-only effect; inactive = no such curve, though single readings can be large or run the other way; also: nearly all actives have a fitted effect of over 50% in size
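Fission yeast strain RE007, carrying one chromosomally integrated HIV-1 vpr copy, was seeded at OD 0.01 in PMG+AL medium with 23 nL pinned compound. After 24 h at 30 °C and 99% humidity, viability was read by BacTiter-Glo luminescence.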
Starred values were filed as active, the others as inactive; ? = inconclusive; · = no result given; [ ] = another dose, or the depositor's remark. This is a sample that favours compounds with a hit; in the whole collection about 3% have one here. Unless noted, calls follow the shape of the dose curve; as a rule, active = well fitted curve in the direction sought with a large enough effect; inconclusive = small, poorly fitted or top-dose-only effect, or another doubt; inactive = no such curve, though single readings can be large; an effect the other way counts as inactive or inconclusive. % is scaled to controls: 0 for no effect and ±100 for the full control effect; potency is read from the fitted curve at half-maximal effect.

SMILES	LmPK inh	Sm TGR inh	TbPYK inhibitor	RE007 growth inh
CC(C(=O)O)N1C(=O)/C(=C/C=C/c2ccco2)SC1=S (stereo not drawn)	5%	7.1µM*	-8%	11%
COc1ccc(NC(=O)CCS(=O)(=O)c2ccc3c(c2)n(C)c(=O)c(=O)n3C)cc1Cl	·	-22%	1%	·
CC(=O)O[C@H]1CC[C@@]2(C)C(=CCC3C2CC[C@]2(C)C(c4cccnc4)=CCC32)C1 (stereo partly drawn)	·	·	-2%	·
COc1ccc(C(C(=O)NC2CCCCC2)N(Cc2ccco2)C(=O)CNC(=O)c2ccco2)cc1 (stereo not drawn)	·	·	2%	0%
CN(C)Cc1c(O)ccc2ccccc12	5%	1.1µM*	-1%	13%
COc1ccccc1CNC(=O)C1CCCN(c2nnc(-n3c(C)ccc3C)s2)C1 (stereo not drawn)	·	?	-10%	·
Cc1c(NC(=O)/C(C#N)=C/c2ccccc2)c(=O)n(-c2ccccc2)n1C	6%	0%	1%	12%
CC(=O)N1CCc2cc(CNS(=O)(=O)c3cccs3)ccc21	·	1%	3%	·
Cc1cc2c(c(=O)n1-c1ccccc1)C1O[C@](c3ccsc3)(Cc3ccccc31)O2	-1%[11.5 µM]	-34%[22.9 µM]	·	·
O=C(NCCO)c1ccc2c3n(nc2c1)-c1ccccc1CO3	?	12%	-28%	-8%
COCCN(CC1CCCN(C2Cc3ccccc3C2)C1)C(=O)CSC (stereo not drawn)	9%	32µM*	2%	2%
O=C1C(Cl)=C(Nc2ccc3cn[nH]c3c2)C(=O)c2ccccc21	?	0.32µM*	-23%	32µM*
CC1(C)c2ccccc2N2CC(=O)NC21/C=C/c1ccco1 (stereo not drawn)	-3%	7.9µM*	-17%	-8%
CS(=O)(=O)c1ncc(Cl)c(C(=O)Nc2ccc3ccccc3c2)n1	4%	·	-8%	-1%
COc1ccc(OC)c(C(=O)CN2C(=O)N(c3ccc(C)cc3)S(=O)(=O)c3ccccc32)c1	·	7%	-6%	·
CCCN(C(=O)c1ccc2c(=O)n3c(nc2c1)CCCCC3)c1cccc(Cl)c1	·	-1%	0%	·
CC(C)CN1C(=O)CC(Sc2ccccc2C(=O)O)C1=O (stereo not drawn)	1%	?	-3%	0%
Cc1ccc(CCNS(=O)(=O)c2c(C)nc3sc(C)c(C)n3c2=O)cc1	·	12%	-5%	·
NS(=O)(=O)c1ccc(NC(=S)NCc2ccccc2)cc1	0%	-23%	?	29%
O=C(CSCc1ccccc1)N=Nc1c(O)[nH]c2ccccc12	-1%	3%	-3%	8%
CCCOc1cccc(C(=O)Nc2cc(-c3ccccc3)no2)c1	·	17%	3%	·
CC(C)Cn1c(/C=C/c2ccco2)nc2ccccc21	-3%	7.9µM*	-19%	1%
COc1cc(/C=C/c2sc3ccccc3[n+]2CCCS(=O)(=O)[O-])ccc1O	16µM*	?	?	?
CC(C)NC(=O)c1cc(-c2ccco2)nn1-c1ccc(Cl)cc1	-9%	2.8µM*	?	-8%
Cc1ccc(-c2nc(CS(=O)CC(=O)NCc3ccc(Cl)cc3)c(C)o2)cc1 (stereo not drawn)	16%	?	-3%	-7%
SMILES	LmPK inh	Sm TGR inh	TbPYK inhibitor	RE007 growth inh
COc1ccc(C2=CC3=C(Br)C(=O)C(C)(O)C(=O)C3=CO2)cc1 (stereo not drawn)	?	8.9µM*	-15%	?
COc1ccc(N2C(=O)CC(N3CCN(S(=O)(=O)c4ccc(Cl)cc4)CC3)C2=O)cc1 (stereo not drawn)	6%	-1%	-4%	-11%
O=C(Nc1nc2ccc(F)cc2s1)c1nc(S(=O)(=O)Cc2ccccc2F)ncc1Cl	·	?	6%	·
Cc1ccc(CNC(=O)c2ccc(CS(=O)Cc3ccccc3Cl)o2)cc1 (stereo not drawn)	2%	35µM*	-10%	1%
O=C(CSc1nnc(-c2cccs2)n1Cc1ccco1)Nc1ccc2c(c1)OCO2	5%	-9%	-4%	15%
Cc1ccc(S(=O)(=O)NNC(=O)C(=O)NNS(=O)(=O)c2ccc(C)cc2)cc1	15%	0%	-1%	?
COc1ccc(C2=NOC(C(=O)Nc3ccc4c(c3)OCCO4)C2)cc1OC (stereo not drawn)	-5%	32µM*	3%	13%
CCC(=NCCN1CCOCC1)c1c(O)n(-c2ccccc2C)c(=O)[nH]c1=O	-1%	28µM*	-14%	2%
O=C(CC1C(=O)NCCN1Cc1ccoc1)NCc1cccc(OC(F)(F)F)c1 (stereo not drawn)	-2%	25µM*	-6%	-4%
O=C(O)CC1c2ccccc2S(=O)(=O)N1Cc1ccccc1 (stereo not drawn)	7%	40%	-8%	-2%
COC1=C(Nc2ccccc2OC)C(=O)c2ccccc2C1=O	-26%	?	1%	1%
Cn1c(=S)oc2ccccc21	3%	6%	-5%	2%
O=C(CBr)N1CCc2ccccc2C(c2ccccc2)C1 (stereo not drawn)	-14%	3.5µM*	?	-1%
CC(=O)c1ccc(NC(=O)c2cn(-c3ccccc3)nc2-c2ccc(Br)cc2)cc1	·	-2%	-3%	·
COCCn1c(=O)c(-c2cc(F)cc(F)c2)nc2cnc(OC)nc21	·	·	-5%	·
O=C(O)c1cccc(Cn2c(Cl)c(/C=N/NC(=O)c3ccco3)sc2=O)c1	-1%	45µM*	-13%	-14%
COc1ccccc1CNC(=O)c1ccc(N2CCCC2)c(NC(=O)NCCC(C)C)c1	·	?	-10%	·
CC(C)[C@H]1CN=C2N(C[C@H](C)NC(=O)CCC3CCCCC3)[C@H](Cc3ccc(O)cc3)CN21	1%	20µM*	-16%	?
COc1ccc(/C=N/NC(=O)c2ccco2)cc1Cn1nc(C)c([N+](=O)[O-])c1C	7%	3%	-20%	9%
Cc1ccc(S(=O)(=O)CCC(=O)Nc2ccc(Br)cc2)cc1	6%	13%	-3%	-6%
Cc1ccc(Nc2c(-c3ccc(N4CCOCC4)cc3)nc3c(C)cccn23)cc1	·	-15%	-5%	·
CC(C)NCC(O)c1ccc(O)c(O)c1 (stereo not drawn)	-18%	-36%	4%	-9%[18.4 µM]
Cc1nc(SCC(=O)N(C)Cc2ccco2)c2c(C)c(C)sc2n1	1%	45µM*	-14%	-2%
O=C1CCCC2=C1C(c1ccc(O)c(O)c1)Nc1ccc3ncccc3c12 (stereo not drawn)	?	20µM*	?	-12%
CCN(CC)c1ccc(-c2n[nH]c(=S)n2-c2ccccc2C)cc1	-4%	-2%	?	-16%
CC1(C)CCN2CCC(C)(C)c3c(O)ccc1c32	?	2.8µM*	-13%	2%
CCOc1ccc(C(=O)Nc2ccc3nc(SCC(=O)N(C)c4ccccc4)sc3c2)cc1	·	2%	-2%	·
CS(=O)(=O)N(CC(=O)NCc1ccco1)Cc1ccc(Cl)cc1	13%	11µM*	-13%	-19%
CCOc1ccc(CC(=O)C2C(=O)CCCC2=O)cc1OCC	2%	32µM*	-18%	2%
CCCC(=O)NC(=S)Nc1cccc2c(O)cccc12	0%	14µM*	-18%	-7%
